The values below come from PubChem BioAssay (EPA / NIEHS).

Where “and” joins values, the source holds several entries; their conditions need not be identical. Identical values can stand only once. Inconclusive results are not listed. Where a structure was tested more than once in an assay, its records may differ in their call. Calls of active or inactive are those of the source. The calls were made as follows, unless noted: active = hit-call score of the fitted dose curve at least 0.9, where 1 is the maximum; inactive = score below 0.9.

Assay [1] is described as follows: CCTE_Shafer_MEA_dev_firing_rate_mean: CCTE's Neural Network Formation Assay for Mean Firing Rate, Shafer Lab (AID 2284031).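 As to AC50: curve fitted for loss of firing so AC50 reflects decreased mean firing rate.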 The procedure, abridged:
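Spike frequency (spikes/recording length, averaged over active electrodes) was recorded on days 5, 7, 9 and 12 and collapsed to AUC; rat cortical cultures received compound continuously over 12 days of network development.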

Assay [2] can be described thus: CCTE_Shafer_MEA_dev_per_burst_spike_percent: CCTE's Neural Network Formation Assay for Percent of Spikes in a Burst, Shafer Lab (AID 2284032).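 As to AC50: fitted as a decrease in burst spike percentage below DMSO baseline.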 A digest of the protocol:
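Value is trapezoidal AUC over recordings on days 5, 7, 9 and 12 of the well-mean fraction of spikes falling in single-electrode bursts; rat cortical cultures exposed continuously from plating, treatment renewed DIV 5 and 9, fitted downward against DMSO.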

Assay [3] in a line: CCTE_Shafer_MEA_dev_active_electrodes_number: CCTE's Neural Network Formation Assay for Number of Active Electrodes, Shafer Lab (AID 2284040; active = hit-call score of the fitted dose curve at least 0.9, where 1 is the maximum;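 as to AC50: potency for loss of active electrodes versus DMSO so lower counts are hits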). The procedure, abridged:
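Counts electrodes per well firing at least 5 spikes/min, recorded on days 5, 7, 9 and 12 in rat cortical cultures dosed continuously from plating (treatment refreshed DIV 5, 9). Value is the area under the curve over recordings, fitted downward relative to DMSO.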

Assay [4] can be described thus: CCTE_Shafer_MEA_dev_burst_rate: CCTE's Neural Network Formation Assay for Burst Rate, Shafer Lab (AID 2284042).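 As to AC50: potency for loss of burst rate below DMSO control.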 The procedure, abridged: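 Primary rat cortical neurons on PEI-coated 48-well MEA plates (laminin added with cells at plating) (16 electrodes/well), exposed from plating to day 12, dosing renewed at DIV 5 and 9. Burst rate averaged over active electrodes, recorded DIV 5, 7, 9, 12, summarized as AUC; loss versus DMSO.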

Assay [5] is described as follows: CCTE_Shafer_MEA_dev_per_burst_interspike_interval: CCTE's Neural Network Formation Assay for Burst Interspike Interval, Shafer Lab (AID 2284044).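 As to AC50: potency for a decrease of within-burst interspike interval below DMSO level.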 The procedure, abridged: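 Developmental network-formation MEA in primary rat cortical cultures with exposure spanning days 0–12. Within-burst ISI is averaged per well and integrated across recording days by area under the curve, with DMSO as negative control baseline.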

The nature of assay [6]: CCTE_Shafer_MEA_dev_burst_duration_mean: CCTE's Neural Network Formation Assay for Mean Burst Duration, Shafer Lab (AID 2284045).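 As to AC50: curve fitted for loss meaning shorter burst duration than DMSO.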 The procedure, abridged:
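Rat cortical cultures, 1.5 x 10^5 cells/well with laminin drop; continuous dosing days 0–12, media plus treatment refreshed DIV 5, 9. AxIS adaptive spike detection; mean single-electrode burst duration, AUC over four recordings, negative direction vs DMSO.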

Assay [7] is described as follows: CCTE_Shafer_MEA_dev_interburst_interval_mean: CCTE's Neural Network Formation Assay for Mean Interburst Interval, Shafer Lab (AID 2284046).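 Also: well-mean interburst interval of bursting electrodes as AUC over four recording days; curve fitted for decrease in interburst interval relative to DMSO.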 The procedure, abridged:
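Recordings on days 5, 7, 9 and 12 give well-mean interburst interval across actively bursting electrodes, summarized as area under the curve. Cultures: rat cortical neurons, continuous exposure from day 0, compound renewed at feeds; decrease analyzed versus DMSO.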

A short description of assay [8]: CCTE_Shafer_MEA_dev_inter_network_spike_interval_mean: CCTE's Neural Network Formation Assay for Mean Inter-network Spike Interval, Shafer Lab (AID 2284047).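 As to AC50: potency for a decrease in mean inter-network spike interval below DMSO.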 The procedure, abridged: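 Primary rat cortical neurons on 16-electrode MEA wells, exposed from plating day 0 through DIV 12, compound renewed at DIV 5 and 9 media changes. Mean interval between network-spike peaks recorded DIV 5, 7, 9, 12; collapsed as trapezoidal AUC, fitted downward versus DMSO.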

A short description of assay [9]: CCTE_Shafer_MEA_acute_burst_percentage_std: CCTE's Neural Acute Assay for Standard Deviation of Burst Percentage, Shafer Lab (AID 2284018).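 Also: fitted in the negative direction so actives lower burst percentage SD.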 A digest of the protocol: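 Rat primary cortical neurons on 48-well MEAs, DIV 13 or 15, 37 C. 40-min baseline then 40-min recording with compound (0.03-40 uM); well-level SD of per-electrode burst spike percentage, expressed as percent change from baseline.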

The nature of assay [10]: CCTE_Shafer_MEA_acute_per_network_burst_spike_number_mean: CCTE's Neural Acute Assay for Average Number of Spikes in a Network Burst, Shafer Lab (AID 2284019). A digest of the protocol: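 Rat cortical cultures, DIV 13/15; spike threshold 8x rms noise, 300-5000 Hz band-pass, 12.5 kHz sampling; wells need >/= 10 active electrodes. Compound 0.03-40 uM, 40 min, 37 C; % change vs own baseline, DMSO negative control.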

Assay [11] can be described thus: CCTE_Shafer_MEA_acute_per_network_burst_spike_number_std: CCTE's Neural Acute Assay for Standard Deviation of Number of Spikes in a Network Burst, Shafer Lab (AID 2284020).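 Also: fitted for decrease in spike-number SD versus DMSO so actives lower it.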 The procedure, abridged: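 Rat cortical cultures, DIV 13/15, 37 C; 20-min stabilisation, 40-min baseline, compound 0.03-40 uM, 40-min re-record. Spikes detected at 8x rms noise (300-5000 Hz band-pass). Readout: % change from baseline in per-burst spike-number SD.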

A short description of assay [12]: CCTE_Shafer_MEA_acute_per_network_burst_electrodes_number_mean: CCTE's Neural Acute Assay for Mean Number of Electrodes in a Network Burst, Shafer Lab (AID 2284021).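 Also: curves fitted for decreases only so hits reduce electrodes per burst.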 The procedure, abridged:
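Cultures of rat cortex neurons were exposed on DIV 13 or 15 to compounds at 0.03-40 uM in at least three wells each. Activity over 40 min before and 40 min after exposure at 37 C gave the percent change in electrodes per network burst.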

Assay [13] in a line: CCTE_Shafer_MEA_acute_network_burst_percentage: CCTE's Neural Acute Assay for Percentage of Network Bursts, Shafer Lab (AID 2284022).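 Also: curves fitted for loss so actives lower network burst percentage.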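 As to outcome: rat primary cortical neuron networks on multiwell MEA recorded 40 min.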 The procedure, abridged:
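Cortical neurons from rat were grown over microelectrode arrays and used on day 13 or 15 in vitro. Wells with at least 10 active electrodes received test chemical at 0.03-40 uM. Activity during 40 min of exposure was compared with the preceding 40-min baseline.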

Assay [14] can be described thus: CCTE_Shafer_MEA_acute_cross_correlation_HWHM: CCTE's Neural Acute Assay for Cross Correlation at Half Width at Half Maximum, Shafer Lab (AID 2284026).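 Also: hits are a decrease in cross-correlogram half width relative to DMSO.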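 As to outcome: spontaneous network firing of rat primary cortical neurons on multiwell microelectrode arrays.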 A digest of the protocol: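 Primary cortex (rat), MEA, DIV 13/15; compound 0.03-40 uM; 40 min pre + 40 min post at 37 C; spike threshold 8x rms; wells need ≥10 active electrodes; endpoint = % change in cross-correlogram HWHM vs baseline, DMSO negative control.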

Assay [15] can be described thus: CCTE_Deisenroth_AIME_384WELL_CTox_Active: Cytotoxicity Assessment (CTOX) in CCTE's 384-well Estrogen Receptor Transactivation Assay with AIME metabolic competence (metabolism positive), Deisenroth Lab (AID 2284037; active = hit-call score of the fitted dose curve at least 0.9, where 1 is the maximum;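 also: chemicals first conditioned 2 h by alginate-bound induced rat liver S9 before cells; activity means signal loss indicating cell death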). The procedure, abridged: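 Chemicals pre-incubated 2 hours with alginate-immobilised phenobarbital/beta-naphthoflavone-induced male Sprague Dawley rat liver S9, then conditioned medium applied 24 hour to VM7Luc4E2 cells. Viability by fluorogenic protease substrate; 10-point series 0.002 - 200 uM.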

The nature of assay [16]: CCTE_Shafer_MEA_dev_bursting_electrodes_number: CCTE's Neural Network Formation Assay for Number of Bursting Electrodes, Shafer Lab (AID 2284043; active = hit-call score of the fitted dose curve at least 0.9, where 1 is the maximum;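 as to AC50: potency is for loss of bursting electrodes relative to DMSO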). A digest of the protocol: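 Rat cortical primary neurons, 48-well MEA, 16 electrodes/well; dosing DIV 0–12, re-dosed with full media change DIV 5, 9. Recordings DIV 5/7/9/12, AxIS adaptive spike detector; bursting electrode = ≥1 burst/2 min. AUC across days; loss of signal vs DMSO.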

Assay [17] deals with Estrogen receptor (Homo sapiens) (UniProt P03372). The assay can be described thus: CCTE_Deisenroth_AIME_384WELL_LUC_Active: CCTE's 384-well Estrogen Receptor Transactivation Assay with AIME metabolic competence (ERTA luciferase; metabolism positive), Deisenroth Lab (AID 2284030; active = hit-call score of the fitted dose curve at least 0.9, where 1 is the maximum). The procedure, abridged: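 In this metabolism-positive format, a 2-hour exposure to alginate-immobilized rat S9 precedes a 24 hour luciferase transactivation readout in VM7Luc4E2 cells. Dosing spans 10 concentrations from 0.002 to 200 uM.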
Sequence of Estrogen receptor (Homo sapiens) (P03372 whole entry, looked up): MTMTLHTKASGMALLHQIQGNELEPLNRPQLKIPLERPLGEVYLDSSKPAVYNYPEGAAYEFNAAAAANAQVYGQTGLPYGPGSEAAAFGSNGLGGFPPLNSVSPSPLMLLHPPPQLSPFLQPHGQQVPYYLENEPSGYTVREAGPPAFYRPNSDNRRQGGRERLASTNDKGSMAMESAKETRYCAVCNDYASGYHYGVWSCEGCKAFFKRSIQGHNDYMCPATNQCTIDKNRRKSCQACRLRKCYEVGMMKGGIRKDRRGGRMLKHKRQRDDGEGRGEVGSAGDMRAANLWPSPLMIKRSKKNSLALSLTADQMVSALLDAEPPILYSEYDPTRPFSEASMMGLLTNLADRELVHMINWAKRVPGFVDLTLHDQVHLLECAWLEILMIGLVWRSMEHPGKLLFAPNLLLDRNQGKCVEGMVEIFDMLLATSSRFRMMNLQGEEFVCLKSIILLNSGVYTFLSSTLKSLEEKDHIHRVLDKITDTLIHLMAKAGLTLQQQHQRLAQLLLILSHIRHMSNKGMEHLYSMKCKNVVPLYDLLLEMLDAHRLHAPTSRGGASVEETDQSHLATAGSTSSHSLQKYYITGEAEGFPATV

The target is the same in assay [18]. The assay can be described thus: CCTE_Deisenroth_AIME_384WELL_LUC_Inactive: CCTE's 384-well Estrogen Receptor Transactivation Assay without AIME metabolic competence (ERTA luciferase; metabolism negative), Deisenroth Lab (AID 2284038; active = hit-call score of the fitted dose curve at least 0.9, where 1 is the maximum;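 also: VM7Luc4E2 breast cells given medium preincubated 2 h with S9-free microspheres; hits raise estrogen receptor luciferase signal so potencies reflect agonists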). A digest of the protocol: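 VM7Luc4E2 ER transactivation, luciferase bioluminescence after 24 h, using medium pre-incubated 2 h with S9-free alginate microspheres. Concentrations 0.002–200 uM; gain of signal fitted relative to 17beta-estradiol.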

The nature of assay [19]: CCTE_Deisenroth_AIME_384WELL_CTox_Inactive: Cytotoxicity Assessment (CTOX) in CCTE's 384-well Estrogen Receptor Transactivation Assay without AIME metabolic competence (metabolism negative), Deisenroth Lab (AID 2284039; active = hit-call score of the fitted dose curve at least 0.9, where 1 is the maximum;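 also: cell viability via live-cell protease substrate cleaved to fluorescent probe; cells exposed 24 h to medium preincubated 2 h with alginate-water beads without S9; loss of fluorescence signal means loss of viability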). A digest of the protocol:
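VM7Luc4E2 cells, metabolism-negative arm: test chemicals (0.002–200 uM, 10 points) pre-incubated 2 h with alginate-water microspheres, then medium transferred to cells for 24 h. Viability read as protease-substrate cleavage to fluorescent probe; loss-of-signal, bidirectional fitting.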

Assay [20] concerns the target Estrogen receptor (Homo sapiens) (UniProt P03372). Description: CCTE_Deisenroth_AIME_384WELL_LUC_Shift: CCTE's 384-well Estrogen Receptor Transactivation Assay with AIME metabolic competence data shift (ERTA luciferase; difference in metabolism positive and negative), Deisenroth Lab (AID 2284041).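 Also: shift is response with S9 minus without S9 so positive means metabolism raised ER signal.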 The procedure, abridged: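 Chemicals (0.002–200 uM, 10 points) pre-incubated 2 h with alginate-encapsulated induced male Sprague Dawley rat liver S9 or S9-free, then medium applied 24 h to VM7Luc4E2 cells; luciferase. Endpoint is per-concentration difference, S9-positive minus negative.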

On to `FC(F)(F)COCC(F)(F)F`, for which the result in assay [1], in [2], in [3], in assay [4], in [5] and in assay [6] was inactive. Also, the outcome in [7] and in assay [8] was inactive.
In general, AC50 refers to the concentration at which the activity in the assay is half-maximal. For `CN(C)C(=S)SC(=S)N(C)C`, the call in [9], in assay [10], in assay [11], in assay [12] and in assay [14] was inactive. Further, the AC50 in assay [13] is 3390 nM (active).
As to `CCNCCO`, the molecule was classed as inactive in assay [15].
As for `Oc1c(Cl)cc(Cl)c(Cl)c1Cc1c(O)c(Cl)cc(Cl)c1Cl`, the call in [9], in assay [10], in assay [14] and in assay [8] was inactive. In addition, the AC50 in assay [11] was 153 nM (active); in assay [12] it was 540 nM (active); in assay [13], 454 nM (active); in assay [1], 894 nM (active) and 1.28 µM (active); in assay [2] it was 1.16 µM (active) and 954 nM (active); in assay [3], 1.02 µM (active) and 1.07 µM (active). Also, the AC50 was 976 nM (active) and 688 nM (active) in assay [4]; 919 nM (active) and 769 nM (active) in assay [16]; 2.04 µM (active) and 2.61 µM (active) in assay [5]; 1.19 µM (active) and 2.59 µM (active) in assay [6]; 2.62 µM (active) and 2.86 µM (active) in [7]; 60.1 nM (active) in assay [8].
With `O=C1NC2NC(=O)NC2N1` (stereo unspecified), in assay [15], the outcome was inactive.
With `CC(C)CCCCCCc1ccc(OCCOCCO)cc1`, the call in assay [17], in assay [15], in assay [18], in [19] and in assay [20] was inactive.
As for `CS(C)=O`, the outcome in [15] was inactive.
`CCCCC(CC)COC(C)=O` (stereo unspecified): in assay [15], the outcome was inactive.
Turning to `COCCc1ccc(OCC(O)CNC(C)C)cc1` (stereo unspecified), the outcome in assay [9], in assay [10], in assay [11], in assay [12], in assay [13] and in assay [14] was inactive. The molecule was called inactive in [1], in assay [2], in [3], in [4], in assay [16] and in assay [5]. The call in assay [6], in assay [7] and in assay [8] was inactive.
On to `OCc1cccc(Oc2ccccc2)c1`, for which the molecule was classed as inactive in assay [15].
With `C=CC(C)(O)CCC=C(C)C` (stereo unspecified), the molecule was called inactive in assay [9], in assay [10], in assay [11], in assay [12], in [14] and in [15]. For the same molecule, in [19], the outcome was inactive. For the same molecule, in [13], the AC50 is 3 nM (active).
With `O=CN1CCOCC1`, the outcome in assay [9], in [10], in assay [11], in assay [12], in assay [13] and in assay [14] was inactive.
As to `CCCCCCC(CO)CCCC` (stereo unspecified), the result in [9], in assay [11] and in assay [13] was inactive. Besides, the AC50 was 50.9 nM (active) in assay [10], 77.4 nM (active) in [12] and 4380 nM (active) in assay [14].
Regarding `CC1(C)CCC[C@]2(C)[C@H]3CCO[C@]3(C)CC[C@@H]12`, the molecule was classed as inactive in [9], in assay [10], in [11], in assay [12], in assay [13] and in assay [14].
